Only some compounds are listed: those with a hit (about 12% of all), similar ones and a draw of the others.
L3MBTL1 inh: qHTS Assay for the Inhibitors of L3MBTL1 | AlphaScreen L3MBTL1–H3K9me1 peptide binding | Potency, µM (top dose mostly 57.1 µM), usual class: inhibitors | actives 0.66% (n = 230,000) | Lethal(3)malignant brain tumor-like protein 1 (Homo sapiens), Q9Y468; note: nearly all actives have a fitted effect of over 60% in size
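L3MBTL1 50 nM + b-AHA-H3(1-15)K9me1 75 nM, 30 min RT; compound added, 30 min RT; streptavidin donor/Ni-chelate acceptor beads 10 ug/mL each final, 30 min RT dark; AlphaScreen read.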
HP1b chromo inh: HTS for Inhibitors of HP1-beta Chromodomain Interactions with Methylated Histone Tails. Chromobox protein homolog 1 (Homo sapiens), P83916. AlphaScreen HP1-beta / biotin-H3K9me3 peptide binding. Potency, µM (series often up to 114 µM), hits mostly inhibitors. actives 0.56% (n = 390,000). AID 540317, 2011; note: nearly all actives have a fitted effect of over 70% in size
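Compound inhibition of the preformed complex between 50 nM HP1-beta and 50 nM biotinylated H3K9me3 peptide was read by AlphaScreen. Buffer was PBS pH 7.4 with 0.01% Tween-20. Incubations ran 30 min at room temperature, with 10 ug/mL donor/acceptor beads.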
JMJD2A Tudor inh: qHTS Assay for Inhibitors of JMJD2A-Tudor Domain. actives 4.4% (n = 390,000). Lysine-specific demethylase 4A (Homo sapiens), O75164. AlphaScreen JMJD2A-Tudor / H3K4me3 peptide binding. Potency, µM (series often up to 114 µM), most hits filed as inhibitors; note: nearly all actives have a fitted effect of over 50% in size
Target sequence (O75164 whole entry, looked up, the tested form may be a part): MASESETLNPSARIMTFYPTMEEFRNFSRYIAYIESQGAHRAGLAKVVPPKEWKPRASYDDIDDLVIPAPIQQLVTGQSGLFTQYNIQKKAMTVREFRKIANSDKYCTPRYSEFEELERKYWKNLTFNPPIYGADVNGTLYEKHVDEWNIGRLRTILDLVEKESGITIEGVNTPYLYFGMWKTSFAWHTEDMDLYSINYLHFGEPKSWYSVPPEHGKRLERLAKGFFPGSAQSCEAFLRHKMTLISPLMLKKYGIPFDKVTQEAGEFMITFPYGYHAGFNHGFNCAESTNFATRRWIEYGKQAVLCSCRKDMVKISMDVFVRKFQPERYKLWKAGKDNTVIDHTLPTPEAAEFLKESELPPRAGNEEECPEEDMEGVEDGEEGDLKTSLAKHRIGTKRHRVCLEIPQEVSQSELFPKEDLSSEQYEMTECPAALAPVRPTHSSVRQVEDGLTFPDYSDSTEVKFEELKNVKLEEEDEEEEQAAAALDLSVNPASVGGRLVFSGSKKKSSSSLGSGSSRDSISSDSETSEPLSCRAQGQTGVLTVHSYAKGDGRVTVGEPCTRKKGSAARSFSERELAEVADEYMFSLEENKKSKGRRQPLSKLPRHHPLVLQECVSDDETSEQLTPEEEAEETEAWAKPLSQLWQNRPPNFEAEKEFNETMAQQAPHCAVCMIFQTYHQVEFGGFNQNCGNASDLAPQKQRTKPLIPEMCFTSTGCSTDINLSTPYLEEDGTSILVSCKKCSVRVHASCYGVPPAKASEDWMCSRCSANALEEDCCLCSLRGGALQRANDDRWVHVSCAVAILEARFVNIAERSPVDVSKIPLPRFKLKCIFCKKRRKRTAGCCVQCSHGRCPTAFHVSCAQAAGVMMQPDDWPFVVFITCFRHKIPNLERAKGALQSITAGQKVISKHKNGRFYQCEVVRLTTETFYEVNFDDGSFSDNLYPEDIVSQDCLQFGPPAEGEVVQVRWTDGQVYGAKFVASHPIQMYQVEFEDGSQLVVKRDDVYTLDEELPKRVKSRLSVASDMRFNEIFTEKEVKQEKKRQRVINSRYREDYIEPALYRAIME
Sfp PPTase inh: qHTS Assay for Inhibitors of Bacillus subtilis Sfp phosphopantetheinyl transferase (PPTase) | actives 3.5% (n = 310,000) | Biochemical Sfp PPTase activity, qHTS | Potency, µM, hits mostly inhibitors | 4'-phosphopantetheinyl transferase ffp (Bacillus subtilis), Q9F4F7 | AID 1490, 2009;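 note: the enzyme is Sfp with the accession as filed and its product quenches rhodamine fluorescence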
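Buffer: 50 mM Hepes-Na pH 7.6, 10 mM MgCl2, 0.01% Nonidet P-40, 0.01% BSA. Enzyme 15 nM, pre-exposed to compound 15 min; substrates then added and fluorescence change tracked over 30 min.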
BAZ2B block: qHTS Assay for Inhibitors of BAZ2B; AlphaScreen BAZ2B-H3K14Ac peptide displacement; Potency, µM (top dose mostly 114 µM), hits mostly inhibitors; actives 4.4% (n = 360,000); AID 504333, 2011; note: nearly all actives have a fitted effect of over 60% in size
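BAZ2B (50 nM) with biotin-H3(5-23)K14Ac peptide (50 nM) in PBS pH 7.4, 0.01% Tween-20, preformed 30 min, then compound 30 min at room temperature; top concentration 110uM. AlphaScreen streptavidin donor/nickel chelate acceptor beads (10 ug/mL final), 20 min dark, signal read.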
G9a block: qHTS Assay for Inhibitors of Histone Lysine Methyltransferase G9a | Histone-lysine N-methyltransferase EHMT2 (Homo sapiens), Q96KQ7 | G9a H3K9 monomethylation, AlphaScreen, 2 h | Potency, µM (titrated, usually from 102 µM), hits mostly inhibitors | actives 8.8% (n = 350,000) | AID 504332, 2011; note: nearly all actives have a fitted effect of over 75% in size
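Methyltransferase reactions run at room temperature for 2 h (20 nM enzyme, 500 nM biotin-H3K9 peptide, 20 uM SAM) after a 15 min compound preincubation; product detected by AlphaScreen beads and anti-H3K9me1 antibody.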
Each line names hits and unclear results; the compound was inactive in the other large screens. Calls come from the whole dose curve; as a rule, active = well fitted curve in the direction sought with a large enough effect; inconclusive = small, poorly fitted or top-dose-only effect, or another doubt; inactive = no such curve, though single readings can be large; an effect the other way counts as inactive or inconclusive.

CCOC(=O)NC(=O)CSc1nc2ccccc2[nH]1	BAZ2B block inconclusive, G9a block 56µM
CC1CC(C)CN(C(=O)c2ccc(NS(=O)(=O)c3ccc4[nH]c(=O)[nH]c4c3)cc2)C1 (stereo not given)	G9a block 50.1µM (no result: Sfp PPTase inh)
COC(=O)c1c(NC(=O)C2Cc3ccccc3C(=O)O2)sc2c1CCCC2 (stereo not given)	none
Cc1cccc(NC(=O)Cn2c(=O)n(CCCCCC(=O)NCc3ccccc3)c(=O)c3sccc32)c1	none (no result: L3MBTL1 inh, Sfp PPTase inh)
Cn1ncc2c(N3CCN(c4ccc(F)cc4)CC3)ncnc21	BAZ2B block 79µM (no result: L3MBTL1 inh, Sfp PPTase inh)
Cc1ccc(/C(O)=C2\C(=O)C(=O)N(C)C2c2cccc([N+](=O)[O-])c2)cc1 (stereo not given)	G9a block 79µM
COc1ccccc1NS(=O)(=O)c1ccc(N/N=C/c2c(C)nn(-c3ccccc3)c2N2CCCC2)c([N+](=O)[O-])c1	L3MBTL1 inh inconclusive, HP1b chromo inh inconclusive, JMJD2A Tudor inh inconclusive, BAZ2B block 4.47µM, G9a block 4.47µM
C1CCC(C(C[C@@H]2CCCCN2)C2CCCCC2)CC1	none (no result: L3MBTL1 inh, HP1b chromo inh, JMJD2A Tudor inh, BAZ2B block)
COc1ccc(N2CCN(S(=O)(=O)c3ccc4c(c3)NC(=O)CC(=O)N4)CC2)cc1	G9a block inconclusive (no result: L3MBTL1 inh)
Cc1ccc(S(=O)(=O)NC(CC(=O)NCC2CCCO2)c2ccco2)cc1 (stereo not given)	JMJD2A Tudor inh 4.5µM
COc1cc(OC)c(NC(=O)c2nnn(Cc3ccc(C)cc3)c2N)cc1Cl	none (no result: L3MBTL1 inh, Sfp PPTase inh)
COc1ccc2c(c1)C(c1ccccc1OC)CC(=O)O2 (stereo not given)	G9a block 35µM (no result: L3MBTL1 inh, HP1b chromo inh, JMJD2A Tudor inh, BAZ2B block)
CC(C)C[C@@H](CN)NC(=O)c1nc[nH]c1C(=O)N[C@@H](CC(C)C)C(=O)CNC[C@H](C)NC(=O)c1nc[nH]c1C(=O)N[C@@H](C)C(=O)O	JMJD2A Tudor inh 79µM (no result: L3MBTL1 inh, Sfp PPTase inh, BAZ2B block, G9a block)
CSc1ccccc1NC(=S)N/N=C/c1cccn1Cc1cccc(C)c1	BAZ2B block 8.9µM, G9a block 25µM (no result: L3MBTL1 inh)
O=c1c2ccccc2nc(N/N=C/c2c(O)ccc3ccccc23)n1O	L3MBTL1 inh inconclusive, JMJD2A Tudor inh 50µM, Sfp PPTase inh 40µM, BAZ2B block 28µM, G9a block inconclusive
O=c1[nH]c2c(s1)C(c1ccc(O)cc1)C1C3CCC(C3)C1S2 (stereo not given)	Sfp PPTase inh 50µM, BAZ2B block inconclusive, G9a block inconclusive
Cc1cccc(N2CCN(S(=O)(=O)c3ccc(-c4cnc(C5CC5)o4)cc3)CC2)c1C	BAZ2B block inconclusive (no result: L3MBTL1 inh, Sfp PPTase inh)
O=C(O)c1cc(-c2ccc(/C=N/N3C(=O)C4C5C=CC(CC5)C4C3=O)o2)ccc1Cl (stereo not given)	none
Cc1ccc(CN(C)C(=O)c2cccc(S(=O)(=O)N3CCc4ccccc4C3)c2)o1	BAZ2B block inconclusive (no result: Sfp PPTase inh)
Cc1ccccc1Nc1nc(N)nc(CSc2nnnn2C)n1	JMJD2A Tudor inh inconclusive, BAZ2B block 56µM
COc1cc(OC)cc(C(=O)NCCS(=O)(=O)N2CCN(Cc3ccccc3)CC2)c1	L3MBTL1 inh inconclusive (no result: Sfp PPTase inh)
COc1ccc2oc(-c3ccc(C)c(NC(=O)c4ccc(N5CCCCC5)c([N+](=O)[O-])c4)c3)nc2c1	none (no result: L3MBTL1 inh, Sfp PPTase inh)
Cc1cc(/C=C2\SC(=S)NC2=O)c(C)[nH]1	JMJD2A Tudor inh inconclusive, BAZ2B block 45µM (no result: G9a block)
COc1ccc(NC(=O)CSc2nnc(Cc3cccn3C)n2CCc2ccccc2)c(OC)c1	JMJD2A Tudor inh inconclusive, BAZ2B block 50µM
Clc1ccc(OCCCCCN2CCCC2)c(Br)c1	HP1b chromo inh inconclusive, JMJD2A Tudor inh 2µM, BAZ2B block 79.4µM, G9a block inconclusive
O=C(CSc1nnc(C2CC2)n1Cc1ccccc1)c1ccc(S(=O)(=O)N2CCOCC2)cc1	Sfp PPTase inh 13µM, G9a block 3.2µM
Cc1ccsc1/C=C1/SC(N2CC(C)OC(C)C2)=NC1=O (stereo not given)	Sfp PPTase inh 56µM, G9a block 45µM
NNC(=O)CN1C(c2ccccc2Br)=Nc2ccc(Br)cc2C1c1ccccc1 (stereo not given)	L3MBTL1 inh inconclusive, BAZ2B block inconclusive
CCCOc1ccc(C2C(C(=O)c3ccc(C)o3)=C(O)C(=O)N2Cc2ccco2)cc1 (stereo not given)	Sfp PPTase inh inconclusive, BAZ2B block inconclusive, G9a block 50µM (no result: L3MBTL1 inh)
CC(C)C[C@H](NC(=O)NCc1ccccc1Cl)C(=O)O	none
CSc1ccc(S(=O)(=O)N2CCC(C(=O)N3CCc4ccccc4C3)CC2)cc1	G9a block 39.8µM (no result: L3MBTL1 inh)
Cc1ccc(C(=O)CN2CCN(c3ccccn3)CC2)c(C)c1	G9a block 39.8µM (no result: L3MBTL1 inh)
CS(=O)(=O)c1ccc2nc(NC(=O)c3ccccc3Cl)sc2c1	none
COc1cccc(C(=O)NCC(c2ccc(N(C)C)cc2)N2CCc3ccccc32)c1OC (stereo not given)	HP1b chromo inh inconclusive, JMJD2A Tudor inh 10µM, BAZ2B block 14µM (no result: L3MBTL1 inh, Sfp PPTase inh)
CCOC(=O)COc1ccc(Br)cc1/C=C1\SC(N)=NC1=O	BAZ2B block inconclusive (no result: G9a block)
COc1ccccc1CNC(c1ccccc1)c1ccccc1	none
O=[N+]([O-])c1ccc(C(c2sc3nc(-c4ccco4)nn3c2O)N2CCC3(CC2)OCCO3)cc1 (stereo not given)	G9a block inconclusive (no result: L3MBTL1 inh, Sfp PPTase inh)
COc1ccc(C(=O)NC(=S)Nc2cccc3cc(O)ccc23)cc1OC	Sfp PPTase inh inconclusive, BAZ2B block inconclusive (no result: L3MBTL1 inh, G9a block)
CCOC(=O)c1cccc(NC(=O)CCc2c(C)nn(-c3ccc(N4CCCCC4)nn3)c2C)c1	JMJD2A Tudor inh inconclusive, BAZ2B block inconclusive (no result: L3MBTL1 inh, Sfp PPTase inh)
C1OCOCO1	none (no result: L3MBTL1 inh, HP1b chromo inh, JMJD2A Tudor inh, BAZ2B block)
NC(=O)Cn1c(=O)n(CCc2ccccc2)c(=O)c2c3c(sc21)CCCC3	none (no result: L3MBTL1 inh)
COc1ccccc1-c1nc(C#N)c(N2CCc3ccccc3C2)o1	HP1b chromo inh inconclusive, JMJD2A Tudor inh inconclusive, BAZ2B block 10µM, G9a block inconclusive (no result: L3MBTL1 inh)

Bioassay records (PubChem BioAssay)
